# Screening results deposited in PubChem by several laboratories.
# A selection: hits, their analogues and other compounds. The true share with any hit is near 1.9%.
# 14-3-3 Bad PPI: inhibitors of 14-3-3 zeta/Bad binding, primary screen, biochemical, TR-FRET, bovine 14-3-3 zeta; TR-FRET 14-3-3zeta/Dy647-pBad peptide displacement, 1 h; AID 781, 2007; 14-3-3 protein zeta/delta (Bos taurus), P63103; 220,000 tested, 0.71% active; inhibition, % at 21.7 µM;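 active = inhibition above about 70%, limit read from the data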
# p47phox inh: p47phox/p22phox peptide binding inhibitors, primary screen, biochemical, uHTS, NADPH oxidase regulatory subunit; 220,000 tested, 0.53% active; inhibition, % at 24.7 µM; AID 1274, 2008; Neutrophil cytosol factor 1 (Homo sapiens), P14598; fluorescence polarization, 2 h;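 active = inhibition above about 30%, limit read from the data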
# Target sequence (P14598 whole entry, looked up): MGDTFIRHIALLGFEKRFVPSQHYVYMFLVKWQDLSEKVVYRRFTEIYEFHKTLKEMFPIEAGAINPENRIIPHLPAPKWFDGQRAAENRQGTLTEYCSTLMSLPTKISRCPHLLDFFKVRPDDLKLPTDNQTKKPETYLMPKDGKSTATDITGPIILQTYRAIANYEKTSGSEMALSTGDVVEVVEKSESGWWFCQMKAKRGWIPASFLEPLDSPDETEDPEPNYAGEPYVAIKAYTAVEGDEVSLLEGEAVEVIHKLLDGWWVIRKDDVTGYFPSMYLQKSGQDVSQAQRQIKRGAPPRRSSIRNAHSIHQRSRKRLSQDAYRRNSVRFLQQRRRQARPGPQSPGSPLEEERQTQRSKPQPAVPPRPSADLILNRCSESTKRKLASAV
# dFosB act: activators of delta FosB homodimer, primary screen, biochemical, fluorescence polarization, TAMRA-CDK5 oligo, single point; Protein FosB (Mus musculus), P13346; purified delta FosB; percent of positive-control signal above neutral wells; activation, % at 25 µM; 340,000 tested, 0.99% active; AID 493131, 2011;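 active = mean activation above about 17%, with every replicate also reaching it, limit read from the data, passing the limit was not always enough; inconclusive = only one of the two conditions met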
# Efa HMGR inh: inhibitors of E. faecalis class II HMGR, primary screen, biochemical, Enterococcus faecalis; 190,000 tested, 0.41% active; inhibition, % at 10 µM; HMG-CoA reductase (Enterococcus faecalis, mvaE); purified E. faecalis HMGR, NADPH absorbance 340 nm kinetic;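 active = inhibition above a set limit, the median over all tested compounds plus 3 SD, cut at about 9.5% in these data; inconclusive = no clear call, values can overlap the other calls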;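 also: enzyme runs in reverse so mevalonate oxidation gives rising NADPH absorbance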
# Numbers stand for hits; n = inactive; u = inconclusive; x = no result shown; ! = not active in a repeat; [ ] = dose if it differs, or a comment.
SMILES,14-3-3 Bad PPI,p47phox inh,dFosB act,Efa HMGR inh
Cc1ccc(-n2c(C)nn(CC#N)c2=O)cc1,87,n,n,n
O=C(c1cccnc1)N1CCN(Cc2cccc(F)c2)CC1,75.5,n,n,n
CCCCn1c(N)c(N(CCOC)C(=O)Cn2c(=O)oc3ccccc32)c(=O)[nH]c1=O,x,x,n,x
Cc1ccc(Nc2nc(=O)c3cccnc3s2)cc1,n,n,n,n
O=c1[nH][nH]c(=S)n1-c1ccccc1C(F)(F)F,n,60.5,x,x
COc1ccc(OC)c2c1C(=O)c1ccccc1C2=O,n,36.1,x,n
O=C(COc1ccccc1C(=O)Nc1ccccc1)c1ccc(F)cc1,n,n,n,n
CNC[C@H]1Oc2c(NC(=O)C3CC3)cccc2C(=O)N([C@H](C)CO)C[C@@H]1C,x,x,n,x
CCOC(=O)c1ccccc1-n1c(C)cc(C2N=C(N)Nc3nc4ccccc4n32)c1C (stereo not drawn),n,n,45,n
COc1ccc(C(=O)CCC(C)(C)[N+](=O)[O-])cc1,n,n,n,12
CCOc1ccc(NC(=O)CSc2nc3ccccc3c(=O)n2CCNC(C)=O)cc1,n,n,n,n
O=C(Nc1cccc(-c2csc(Nc3cccc(C(F)(F)F)c3)n2)c1)c1cc([N+](=O)[O-])cc(C(F)(F)F)c1,n,n,n,x
CCOc1ccc(C(Nc2cccnc2)c2cc(Cl)c3cccnc3c2O)cc1 (stereo not drawn),n,39.7,n,n
CCOc1ccc2nc(N3CCCC(C(=O)NCCCN4CC(C)CC(C)C4)C3)sc2c1 (stereo not drawn),x,x,n,x
Cc1ccc(C(=O)NNC(=O)c2ccc3ncccc3c2)cc1,n,32.9,n,n
Cc1cc(C)c(NC(=O)COC(=O)C2CCC2)c(Cl)c1,x,x,n,x
COc1cccc(/C=N/Nc2ncnc3c2[nH]c2ccc(C)cc23)c1OC,88.0,n,n,x
CC(C)Cn1nc(NC(=O)C(C)(C)C)c2cc3ccccc3nc21,n,n,n,n
Cn1nc(-c2ccccc2)c(CSc2ccccc2Cl)c1Cl,n,34,n,n
Cc1cc(C(=O)N[C@H](c2ccccc2)[C@@]2(C)C[C@@H]2[C@@H](C)C(=O)Nc2ccc3ccccc3c2)no1,n,n,n,25
Cc1nc2c(o1)CCc1ccccc1C2N1CCN(C)CC1 (stereo not drawn),n,n,n,9.5!
O=C(NCc1ccco1)c1ccc2c(c1)C(=O)N(Cc1ccccc1)C2=O,n,n,n,n
O=C(CNC(=O)c1ccc(Cl)cc1)OCC(=O)c1ccc2c(c1)OCCO2,n,n,n,n
CCn1c(-c2nn(-c3ccc(C)cc3)ccc2=O)n[nH]c1=S,88.2,n,n,n
CN1CCc2c(sc(NC(=O)c3cc4cc([N+](=O)[O-])ccc4s3)c2C(N)=O)C1,72.0,77.4,x,n
SMILES,14-3-3 Bad PPI,p47phox inh,dFosB act,Efa HMGR inh
N#C/C(=C\c1ccc(N2CCCCC2)o1)C(=O)Nc1cccc(Br)c1,n,36.6,n,n
COc1cccc(C(c2nnnn2Cc2ccc(F)cc2)N2CCC(C(N)=O)CC2)c1OC (stereo not drawn),77,n,n,n
O=C(CN1C(=O)/C(=C/c2ccc(Cl)cc2)SC1=S)NC1C=CS(=O)(=O)C1 (stereo not drawn),x,x,22.7,x
COC(=O)c1ccc(/C=N/Nc2nc3ccccc3[nH]2)cc1,n,n,n,n
CCOc1ccc(-n2c(SCC(=O)Nc3ccc(CC)cc3)nc3n[nH]c(C)c3c2=N)cc1,n,n,u,n
Cc1ccc(C(=O)N2CCCC2)cc1Br,x,92,n,n
CCOC(=O)c1ccc(NC(=O)NCc2ccc(OC)cc2)cc1,79.2,n,n,n
O=C(NC1CCCCC1)C(c1ccc(F)cc1)N(CCc1ccccc1)C(=O)CN1C(=O)c2ccccc2S1(=O)=O (stereo not drawn),n,31,n,n
CCc1ccccc1NC(=O)C1CCN(C(=O)c2cccs2)CC1,x,x,n,x
COc1ccc(OC(C)C(=O)Nc2ccc(F)cc2F)cc1 (stereo not drawn),n,n,n,n
COc1ccc(C2Nc3ccccc3C(=O)N2NS(=O)(=O)c2ccc(C)cc2)cc1 (stereo not drawn),n,n,n,13
COc1ccc(C(CCNC(C)c2ccccc2)C(C)C)cc1 (stereo not drawn),n,42,x,x
CCc1ccc(OCC(O)CN2CCC(CN3C(=O)c4cccc5cccc(c45)C3=O)CC2)cc1 (stereo not drawn),n,n,n,n
COc1ccc(N2CCSC2C(=O)NN)cc1 (stereo not drawn),n,n,n,n
Cc1cc(NC(=O)CSc2nc(=O)n3cccc(C)c3n2)no1,x,x,n,x
